M1 agonist: M1 muscarinic receptor agonists, primary screen, CHO-M1 cells, Fluo-4 calcium, agonist mode; Muscarinic acetylcholine receptor M1; Fluo-4 calcium fluorescence; active compounds read high; B-score at 10 µM; 3% of 64,000 active; AID 626, 2007;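 active = fluorescence rise, raw or as B-score row- and column-corrected plate score, outside the 99.7% band of its plate's samples, either direction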
PTK2B oligo ant: antagonists of Pyk2 self-association, primary screen, Q293 cells, FERM NanoBiT luminescence, HTS; Protein-tyrosine kinase 2-beta (Homo sapiens), Q14289; active compounds read low; z-score (the deposit names both 25 µM and 10 µM); 0.83% of 99,000 active; AID 1347419, 2020;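 active = Z-score of -3 or lower, scaled per plate to the spread of control and sample wells; inactive = z-score above -3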;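 also: negative z-score means lost luminescence so less FERM oligomerization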
Target sequence (Q14289 whole entry, looked up): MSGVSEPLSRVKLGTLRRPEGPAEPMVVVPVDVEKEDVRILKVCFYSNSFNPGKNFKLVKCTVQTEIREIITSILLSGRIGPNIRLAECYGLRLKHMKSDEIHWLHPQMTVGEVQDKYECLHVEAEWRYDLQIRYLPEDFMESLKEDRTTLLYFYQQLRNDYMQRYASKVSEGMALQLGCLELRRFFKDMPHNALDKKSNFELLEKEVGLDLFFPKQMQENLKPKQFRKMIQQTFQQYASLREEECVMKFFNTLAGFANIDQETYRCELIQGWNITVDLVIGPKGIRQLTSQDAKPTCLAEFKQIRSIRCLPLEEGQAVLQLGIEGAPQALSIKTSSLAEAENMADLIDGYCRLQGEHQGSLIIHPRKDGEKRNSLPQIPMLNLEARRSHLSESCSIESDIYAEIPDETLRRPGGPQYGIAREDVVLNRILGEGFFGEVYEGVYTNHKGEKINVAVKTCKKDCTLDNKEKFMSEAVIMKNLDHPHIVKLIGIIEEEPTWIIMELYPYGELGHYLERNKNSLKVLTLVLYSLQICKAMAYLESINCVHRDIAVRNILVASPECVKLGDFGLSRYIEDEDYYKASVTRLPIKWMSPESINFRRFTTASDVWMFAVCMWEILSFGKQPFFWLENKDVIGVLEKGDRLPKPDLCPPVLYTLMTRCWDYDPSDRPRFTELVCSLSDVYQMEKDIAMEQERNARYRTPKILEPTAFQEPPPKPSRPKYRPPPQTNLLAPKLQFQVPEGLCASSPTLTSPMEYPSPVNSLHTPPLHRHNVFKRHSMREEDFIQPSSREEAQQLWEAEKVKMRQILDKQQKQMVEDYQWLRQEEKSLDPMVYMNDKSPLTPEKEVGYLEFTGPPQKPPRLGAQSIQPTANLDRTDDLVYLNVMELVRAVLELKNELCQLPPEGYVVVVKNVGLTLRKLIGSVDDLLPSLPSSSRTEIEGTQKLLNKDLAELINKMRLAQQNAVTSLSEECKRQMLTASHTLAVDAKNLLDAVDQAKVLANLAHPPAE
Cav3 T inh: Cav3.2 calcium influx blockers – cell-based, Fluo-4 calcium fluorescence, FDSS, MLSMR library, primary screen. Voltage-dependent T-type calcium channel subunit alpha-1H (Homo sapiens), O95180. Cav3.2-expressing cells; active compounds read low. B-score at 10 µM. 4% of 100,000 active. AID 449739, 2010;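 active = single-dose well whose peak fluorescence ratio is a statistical outlier from its plate by either plate-standardised score or position-corrected B-score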
M1 antag: antagonists of rat M1 muscarinic receptor | 3.4% of 64,000 active | Muscarinic acetylcholine receptor M1 (Rattus norvegicus), P08482 | CHO-M1 cells, Fluo-4 calcium, ACh EC80 antagonist mode; active compounds read low | B-score at 10 µM;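 active = calcium fluorescence response, raw or row-and-column corrected B-score, differing from the plate sample mean either way at a set confidence level, mostly lower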
* marks the source's active call; other numbers are inactive results; . = not tested or not shown. Compounds with a hit are over-represented: about 7.1% of the library has one in this group of screens.

SMILES	M1 agonist	PTK2B oligo ant	Cav3 T inh	M1 antag
Cc1ccc(-n2nnnc2SCC(=O)c2cc(C)n(-c3cc(C)on3)c2C)cc1	0.97	0.46	-2	0.82*
CCn1c(SCC(=O)N2CCCc3ccccc32)nc2c(c1=O)SC(C)C2 (centres undefined)	0.44	.	-0.4	3.3*
COc1cccc(N(CC(=O)NCCSc2ccccc2)S(C)(=O)=O)c1	-0.73	0.53	0.28	1.3
CCn1c(CNc2ccc(Cl)cc2)nnc1SCc1ccc(C)cc1	.	-0.42	-3.8*	.
CCOC(=O)c1ccc(-c2c(C(=O)OCC)oc3cc(O)c(CC)cc3c2=O)o1	0.23	-3.7*	-0.83	-0.27
CC1C(c2ccccc2)N(C)C(c2ccccc2)CC1(O)c1ccccc1 (centres undefined)	.	0.45	-6.8*	.
Cc1nnc(NCCc2ccccc2)n(N)c1=O	0.071	0.46	0.13	1.5*
O=C(NC1CCCCC1)C(c1cccs1)N(Cc1cccs1)C(=O)c1cccs1 (centres undefined)	.	-3.9*	-5.3*	.
CC1(c2nnc(-c3ccncc3)o2)CC(c2ccccc2)=NO1 (centres undefined)	.	.	0.14	.
CCN(CC)S(=O)(=O)c1cccc(C(=O)N[C@H](C(=O)OCC(N)=O)C(C)C)c1	.	0.6	0.39	.
CN(Cc1ccccc1)C(=O)CCSc1nc(-c2ccc3c(c2)OCO3)cc(C(F)(F)F)n1	.	-0.9	-6.8*	.
CCCN(CCC)C(=O)CSc1nc2ccccc2c(=O)n1C1CCCC1	1.2	-1.6	-5.6*	-0.4
COc1cc(NC(=O)CCCC(=O)OCC(F)(F)C(F)F)nc(OC)n1	-0.41	1.6	0.72	0.66
CCN(CC)CC(O)Cn1c2ccccc2c2ccccc21 (centres undefined)	-0.45	0.57	0.011	-1.3
CCC(Sc1nc2n[nH]c(C)c2c(=N)n1-c1cccc(Cl)c1C)C(=O)N(CC)CC (centres undefined)	-0.22	-3*	0.29	0.08
CCOC(=O)N1CCC(NC(=O)CCc2nc(-c3ccc(C)cc3)no2)CC1	-0.15	1.3	-0.0053	-0.29
Cc1ccc(S(=O)(=O)N2CCC(C(=O)N3CCC[C@H]3C(=O)NC3CCS(=O)(=O)C3)CC2)cc1 (some centres undefined)	-1.2	1.3	0.38	-0.037
CC(C)(C)OC(=O)NCCCCCNC(=O)c1[nH]cnc1C(=O)N[C@@H](CCCCNC(=O)OC(C)(C)C)C(=O)OC(C)(C)C	.	.	-2.7*	.
COc1ccccc1C(=O)Nc1ccc(S(=O)(=O)N2CCc3ccccc32)cc1	.	-2.7	-1.4	.
Cc1cc(/C=C(/C#N)c2nc3ccccc3[nH]2)c(C)n1-c1cccc([N+](=O)[O-])c1	.	-0.86	-11*	.
COc1cccc(-n2nc(-c3ccnn3-c3ccc(C)cc3)c(=O)n(C)c2=O)c1	.	-0.12	-1	.
CC(=O)Oc1c(S(=O)(=O)c2ccc(C)cc2)c(C)nn1C(C)(C)C	3.5	0.92	-0.17	2.3*
Cc1ccc(-n2c(C)nc3c(cnn3-c3ccc(F)cc3)c2=O)cc1	-1.2	-1.2	.	-1.6
O=C1CCCN1c1ccc(S(=O)(=O)Oc2cccc(Cl)c2)cc1[N+](=O)[O-]	.	-0.04	-1.4	.
COc1cccc(NC(=O)N(C2CCCCC2)C(C)c2cccs2)c1 (centres undefined)	.	1	-1.8	.
SMILES	M1 agonist	PTK2B oligo ant	Cav3 T inh	M1 antag
CC/C(O)=C1\C(=O)CC(c2ccccc2)CC1=NCCc1c(C)[nH]c2ccc(C)cc12 (centres undefined)	.	.	-4.6*	.
Cc1ccccc1NC(C)C(=O)N/N=C/c1ccccc1OCc1cccc(Br)c1 (centres undefined)	.	-2	-6.4*	.
CCOC(=O)c1oc2ccc(CNC(C)(C)C)c(Cl)c2c1C	.	0.51	2.2	.
O=C(CNS(=O)(=O)c1ccccc1)Nc1ccc(C(F)(F)F)cc1	.	-0.27	-1.3	.
CC(C)C(=O)NC(=S)Nc1ccc(S(=O)(=O)N(C)Cc2ccccc2)cc1	.	-1.9	-5.7*	.
O=C(c1ccc2c(c1)OCCO2)C1CCN(C(=O)c2ccc(F)c(F)c2)CC1	0.36	-0.91	-3.9*	-0.018
COc1ccc(-c2nc(-c3ccccc3OC)no2)cc1OC	1.4	-0.96	-2.2	-1.3
CCOc1nc(S(=O)(=O)c2ccc(C)cc2)c(Cl)s1	1.5	-0.56	-0.55	0.65
CCCN1C(=O)/C(=C/c2c(NCCCOC(C)C)nc3c(C)cccn3c2=O)SC1=S	.	-0.5	-1.5	.
COc1ccccc1N1CCN(C(=O)c2ccc(C(C)(C)C)cc2)CC1	0.091	-1.9	-5*	0
CCC(CC)C(=O)Nc1ccc(Sc2ccc([N+](=O)[O-])cc2)cc1	.	-1.5	-5.1*	.
COc1ccc(C2C(C#N)=C(C)NC3=C2C(=O)c2ccccc23)cc1 (centres undefined)	-0.72	0.41	-1.1	-0.82
COC(=O)C1=C(CCc2ccccc2)NC(=O)NC1c1ccc(Cl)cc1 (centres undefined)	.	.	-1.1	.
Cc1ccc(C2=NN(C(=S)Nc3ccccc3)C(c3ccco3)C2)cc1 (centres undefined)	.	-0.15	-3	.
O=C(Nc1ccc(S(=O)(=O)N2CCCC2)cc1)C1COc2ccccc2O1 (centres undefined)	-0.26	.	-1.2	-0.19
CC(=O)n1cc([C@H]2C=C(C(=O)N3CCN(Cc4ccc5c(c4)OCO5)CC3)O[C@@H](OCCCCO)C2)c2ccccc21	.	.	-0.4	.
COc1ccc(CNc2nc3ccccc3n2CCN2CCCCC2)c(OC)c1	.	0.46	-1.1	.
CCOC(=O)c1c(C)n(C)c2ccc(OCC(O)CN3CCC(C)CC3)cc12 (centres undefined)	-1.4	.	-5.3*	-0.67
N#Cc1c2n(c3c(=O)n(Cc4ccccc4)cnc13)CCCC2	-0.044	-0.98	1.8	-0.019
Cc1ccc(Cn2c(SCC(=O)N/N=C/c3ccc(C)o3)nc3ccccc32)cc1	.	-1	-10*	.
COc1ccc(/C=C2/CCc3ccccc3C2=O)cc1OC	.	-0.65	.	.
CC(C)(C)c1ccc(C(=O)CCCSC2=C(C#N)C(c3ccco3)C3=C(CCCC3=O)N2)cc1 (centres undefined)	-0.0011	0.98	-4.3*	0.036
CCOC(=O)c1c(C)[nH]c(C(=O)COC(=O)CCC2CCCC2)c1C	.	0.08	0.23	.
CCN(c1ccccc1)S(=O)(=O)c1ccc(OCc2c(C)noc2C)cc1	-0.16	0.29	-4.4*	-0.39
CCN1CCN(C(=O)c2cnn3c(C(F)F)cc(-c4ccc(C)cc4)nc23)CC1	1.7	1.4	-0.00033	0.015
SMILES	M1 agonist	PTK2B oligo ant	Cav3 T inh	M1 antag
CN(c1ccc(C(=O)NC2CC2)cc1)S(=O)(=O)c1ccccc1	0.36	-0.08	0.51	1
COc1ccc(/C(N)=N/OC(=O)Cc2ccc(OC)c(OC)c2)cc1	.	-2	0.018	.
CCOC(=O)c1sc(NC(=O)CSc2nc3c(cc2C#N)CCCCCC3)c(C#N)c1C	0.19	-3.4*	-3.9	0.066
COc1ccc(OC)c(C2C(C(=O)Nc3nc4ccccc4s3)=C(C)NC3=C2C(=O)CCC3)c1 (centres undefined)	.	-1.5	-7.5*	.
CCC(c1nnc(SCC(=O)Nc2nnc(-c3ccccc3)o2)o1)N(C)C (centres undefined)	2.3	0.73	0.96	-0.091
C=CCn1c(SCC(=O)Nc2sc(C)c(C)c2C(=O)OCC)nnc1-c1sc(N)nc1C	-1.1	-4.5*	1.6	0.029
CCOc1ccc(N2CC(C(=O)Nc3ccc(F)cc3F)CC2=O)cc1 (centres undefined)	-0.18	0.65	-1.3	-0.55
CCN(CC)C(=O)c1cnn(-c2ccccc2)c1NC(=O)c1cccs1	.	0.66	0.56	.
N#CCC(CNc1ncc(C(F)(F)F)cc1Cl)OC(=O)c1c(F)cccc1F (centres undefined)	.	-1.6	-3.7*	.

Screens as filed in PubChem.
